In PubChem BioAssay:

What follows are molecules tested against Torsin-1A (Homo sapiens) (UniProt O14656) (assay: TOR1A wild-type binding on microarray – cell lysate, small-molecule microarray, lysate, 635/667 nm, primary screen (AID 1149)). Conditions: COS7 hTOR1A-WT lysate, 635 nm fluorescence, higher = more signal.
Torsin-1A (Homo sapiens), sequence (O14656 whole entry, looked up): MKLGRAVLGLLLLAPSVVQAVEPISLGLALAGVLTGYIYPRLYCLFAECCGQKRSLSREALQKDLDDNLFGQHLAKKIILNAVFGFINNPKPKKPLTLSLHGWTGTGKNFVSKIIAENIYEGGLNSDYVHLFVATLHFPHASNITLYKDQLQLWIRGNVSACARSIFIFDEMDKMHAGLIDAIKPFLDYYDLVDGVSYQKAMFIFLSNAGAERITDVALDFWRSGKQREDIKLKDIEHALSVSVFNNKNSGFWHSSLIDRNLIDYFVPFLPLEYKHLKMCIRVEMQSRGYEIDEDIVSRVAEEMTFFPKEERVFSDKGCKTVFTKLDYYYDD
For `COc1cc(CO)cc(I)c1O[C@H]1C=C(C(=O)NCCO)C[C@@H](N(CC2CCCCC2)C(=O)c2cc3ccccc3oc2=O)[C@@H]1O`, the composite z-score was 0.0653.
Work on `C=C(CCCC)/C(=C/C[C@@H](OC(=O)c1ccncc1)c1cccc(OCCO)c1)c1cc(C(=O)OC)ccc1OC` yielded a composite z-score of 1.13.
Molecule `C=CCC(OC(C)=O)[C@@H]1[C@@H](N(Cc2ccc(-c3ccccc3)cc2)C(=O)c2ccc(-c3ccccc3)cc2)c2cc(OCCCO)ccc2N1C(=O)Cc1ccc(OC)cc1` (stereo partly specified) has a composite z-score of -0.096.
Molecule `CC(=O)NCCCC[C@@H]1NC(=O)[C@H]2C[C@@H](C(=O)NCCCCCCN(C)C)[C@@H](c3ccc(O)cc3)N2C1=O` has a composite z-score of 1.6.
For `Cc1ccc(S[C@]2(C(=O)NC(C)C)CC(=O)N(C3Cc4ccccc4C3)[C@@H]2c2ccc(CO)cc2)cc1`, the composite z-score was 0.876.
For `Cc1ccc(N2C(=O)c3ccccc3[C@](C)(C(=O)NCC(C)C)[C@@H]2c2ccc(CO)cc2)nc1`, the composite z-score was -0.458.
For `[N-]=[N+]=NCc1ccccc1C[C@]1(C(=O)N2CCCCC2)N=C(c2ccc(OCCCO)cc2)O[C@H]1c1ccccc1CN=[N+]=[N-]`, the composite z-score was 0.064.
For `C=C(CCCC)/C(=C/C[C@H](OC(=O)c1ccncc1)c1cccc(OCCO)c1)c1cc(C(=O)OC)ccc1OC`, the composite z-score was 0.349.
`O=C(CS)NCCCCCCNC(=O)[C@@H]1C[C@@H]2C(=O)N[C@@H](Cc3ccccc3)C(=O)N2[C@@H]1c1ccc(O)cc1` gave a composite z-score of 1.12.
Work on `C=C(CCCC)C(=O)CC[C@@H](OC(=O)c1cccnc1)c1cccc(OCCO)c1` yielded a composite z-score of 1.08.
Work on `COc1ccc([C@H]2C[C@H]3C(Br)=C[C@]2(OC)C(=O)[C@]32CO2)cc1` yielded a composite z-score of 0.806.
`C=C(C(=O)CC[C@H](OC(=O)c1ccccc1-c1ccccc1C(=O)O)c1ccc(CO)o1)C(C)C` was tested, and the composite z-score was 0.427.
Work on `C#CCCCON=C1C[C@@H](O)[C@@H](O)[C@@H]2[C@@H]3C(=O)N(Cc4ccc5c(c4)OCO5)C(=O)[C@@H]3CC[C@H]12` yielded a composite z-score of 0.572.
`COC(=O)c1ccc(C#CC(NP(=O)(c2ccccc2)c2ccccc2)c2ccccc2)cc1` (stereo unspecified) showed a composite z-score of -0.497.
With `CCOC(=O)C1=CC[C@@H](c2ccc(-c3ccc(OCc4ccccc4)cc3)c(OC)c2)N(S(=O)(=O)c2ccc(C)cc2)[C@H]1c1ccccc1` the composite z-score was 0.277.
Molecule `CC(c1ccccc1)C(O)C1C=CC2C(=O)N(C)C(=O)C2N1N(c1ccccc1)c1ccccc1` (stereo unspecified) has a composite z-score of 0.18.
`C=C[C@H](OC)[C@@H](OC(=O)Nc1ccc(SC)cc1)c1ccc(O)c(F)c1` was tested, and the composite z-score was 0.373.
Molecule `C=C(CCCC)C(=O)CC[C@@H](OC(C)=O)c1ccccc1OCCO` has a composite z-score of -0.0615.
`CC(=O)NCCCC[C@@H]1NC(=O)[C@H]2C[C@@H](C(=O)NCCCCCCN(C)C)[C@@H](c3cccc(OCCO)c3)N2C1=O` was tested, and the composite z-score was 1.37.
`CCCC=C(CCC)[C@@H](NS(=O)(=O)c1cccc(C(F)(F)F)c1)c1ccc(C(=O)OC)cc1` was tested, and the composite z-score was 0.258.
For `O=C(NCc1ccccc1)[C@@]1(Cc2ccccc2)COC(c2ccc(OCCCO)cc2)=N1`, the composite z-score was -0.0265.
With `[N-]=[N+]=NCc1ccccc1[C@H]1OC(c2ccc(OCCCO)cc2)=N[C@@]1(Cc1ccccc1N=[N+]=[N-])C(=O)NCc1ccccc1` the composite z-score was 0.22.
Molecule `NC(=O)NCC#Cc1ccc2c(c1)[C@]1(C(=O)N2)[C@H](C(=O)N2CCCCCCC2)[C@H]2C(=O)O[C@H](c3ccccc3)[C@H](c3ccccc3)N2[C@@H]1c1ccccc1OCCO` has a composite z-score of 1.73.
`C#CCNC(/C=C/c1ccccc1)CO` (stereo unspecified) was tested, and the composite z-score was 0.304.
Molecule `O=C1C2C=CC(C(O)C(c3ccccc3)c3ccccc3)N(Nc3ccc([N+](=O)[O-])cc3)C2C(=O)N1c1ccccc1` (stereo unspecified) has a composite z-score of 0.738.
With `C=C(CCCC)/C(=C/C[C@@H](OC(=O)c1ccncc1)c1ccc(CO)o1)c1cnc2ccccc2c1` the composite z-score was 1.42.
In the case of `CCc1cccc(NC(=O)O[C@H]2[C@H](OC(=O)Nc3ccccc3)[C@@H](OC(=O)Nc3ccccc3)[C@@H](OC)O[C@@H]2CO)c1`, the composite z-score is reported as 2.73.
`C=CC[C@]1(C(=O)N2CCCCC2)N=C(c2ccc(OCCCO)cc2)O[C@H]1c1ccccc1N=[N+]=[N-]` showed a composite z-score of 1.02.
`C#C[C@H](O[Si](C#Cc1ccccc1)(C(C)C)C(C)C)c1ccccc1` showed a composite z-score of -0.234.
`CCOC(=O)C1=CC[C@@H](c2ccccc2)N(S(=O)(=O)c2ccc(C)cc2)[C@H]1C` gave a composite z-score of 1.41.
`O=C(N1CCCCC1)[C@@]1(CCS(=O)(=O)c2ccccc2)N=C(c2ccc(OCCCO)cc2)O[C@H]1c1ccccc1` was tested, and the composite z-score was 1.06.
For `CC(C)(C)OC(=O)CC[C@]1(C(=O)N2CCCCC2)N=C(c2ccc(OCCCO)cc2)O[C@H]1c1ccccc1`, the composite z-score was 1.68.
`N#Cc1ccc(NN2C(C(O)CCc3ccccc3)C=CC3C(=O)N(c4ccccc4)C(=O)C32)cc1` (stereo unspecified) was tested, and the composite z-score was -0.0047.
Work on `Cc1ccc(S[C@]2(C(=O)NC3CC3)CC(=O)N(Cc3cc(C(F)(F)F)cc(C(F)(F)F)c3)[C@@H]2c2ccc(CO)cc2)cc1` yielded a composite z-score of -0.408.
Molecule `C#CCCCON=C1C[C@@H](O)[C@@H](O)[C@@H]2[C@@H]3C(=O)N(Cc4ccc5c(c4)OCO5)C(=O)[C@@H]3CC[C@@H]12` has a composite z-score of -0.345.
Molecule `Cc1ccc(S(=O)(=O)N2[C@@H](c3ccccc3)C(C(=O)O)=CC[C@H]2c2ccccc2)cc1` has a composite z-score of 0.195.
